High-throughput results as filed in PubChem.
Rows were chosen to be rich in hits. Some 17% of all compounds tested hit in one or more screens of this group.
HT1080-NT tox: kills 2HG-producing HT-1080-NT fibrosarcoma cells; Potency, µM (top dose mostly 46.1 µM), for the others: top-dose activity, negative = less viability, hits mostly cytotoxic; hit rate 1.6% among 360,000; HT-1080-NT fibrosarcoma viability, CellTiter-Glo ATP luminescence, 48 h;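 also: NT is the 2HG producing partner of a matched IDH1 knockdown line; 0% = DMSO-treated cells and -100% = media-only wells without cells; nearly all actives have a fitted effect of over 55% in size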
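HT-1080-NT fibrosarcoma cells (2HG-overproducing), 750 cells/well in RPMI with 5% FBS, dosed after 2 h and incubated 48 h at 37C. CellTiter-Glo luminescence normalized to DMSO and no-cell wells; concentration-response curves fitted and classed.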
TGFb SMAD3 inh: inhibitors of TGF-b signaling; HepG2 CAGA-GFP TGF-b/SMAD3 reporter, GFP fluorescence, 18 h; TGF-beta stimulated, 500 pg/mL final; Potency, µM (top dose mostly 46.1 µM), without a hit: at the top dose activity, negative = inhibition, hits mostly inhibitors; hit rate 1.2% among 410,000; AID 588855; also: % is scaled to controls: 0 for no effect and ±100 for the full control effect; nearly all actives have a fitted effect of over 65% in size
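HEPG2 CAGA-GFP cells (1000/well, DMEM with 1% FBS) were pre-incubated 2 h at 37 degrees C, given compound by pin tool, then stimulated with TGF-beta at 500 pg/mL final for 18 h before per-cell GFP fluorescence imaging.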
TDP1 cell noCPT: qHTS for Inhibitors of human tyrosyl-DNA phosphodiesterase 1 (TDP1): qHTS in cells in absence of CPT; DT40 Tdp1-/- hTDP1 cells, no CPT, ATP luminescence, 48 h; hit rate 15% among 420,000; Potency, µM (series often up to 46.2 µM), inactives show at the top dose activity change, negative = growth inhibition, usual class: inhibitors; also: % is scaled to controls: 0 for no effect and ±100 for the full control effect; nearly all actives have a fitted effect of over 55% in size
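Chicken DT40 Tdp1-/- cells complemented with human TDP1, screened without camptothecin (DMSO vehicle only), 400 cells/well. Compounds pin-transferred, cells incubated at 37 °C for at least 48 hr. Growth read as ATP-dependent luminescence (CellTiter-Glo, 30 min at RT).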
TDP1 cell CPT: growth inhibition of DT40 Tdp1-/-;hTDP1 cells with camptothecin (screen for TDP1 inhibitors); hit rate 12% among 420,000; chicken DT40 Tdp1-/-;hTDP1 cells + 20 nM CPT, ATP luminescence, 48 h; Potency, µM (highest dose often 46.2 µM), inactives show top-dose activity change, negative = growth inhibition, usual class: inhibitors; also: % is scaled to controls: 0 for no effect and ±100 for the full control effect; nearly all actives have a fitted effect of over 55% in size
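Chicken DT40 Tdp1-/- cells stably complemented with human TDP1 were seeded at 400 cells/well in medium containing 20 nM camptothecin, exposed to pin-transferred compounds, and grown at 37 °C for at least 48 hr. Viability was read as ATP luminescence.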
HepG2 tox: HepG2 cytotoxicity, counter-screen for TGF-b inhibitors. HepG2 CAGA-GFP viability, ATP luminescence, 18 h. Potency, µM (top dose mostly 46.1 µM), for inactives: at the top dose activity change, negative = cytotoxicity, actives largely listed as cytotoxic. hit rate 0.76% among 410,000. AID 588856
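CellTiter-Glo luminescence gave cytotoxicity after 18 hours at 37 degrees C. The cells were HepG2 CAGA-GFP in 1% FBS DMEM, stimulated with 500 pg/mL TGF-beta after compound addition. %Activity was normalised to no-cell wells (complete cell-killing) and DMSO (no toxicity), and curves were fitted and classified.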
HT1080 IDH1KD tx: HT-1080 IDH1 knockdown cell toxicity (counter line); AID 686971; Potency, µM (highest dose often 46.1 µM), for inactives: top-dose activity, negative = toxicity, usual class: cytotoxic; hit rate 2% among 360,000; HT-1080 IDH1 knockdown viability, ATP luminescence, 48 h;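 also: 0% = DMSO wells and -100% = cell-free medium wells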
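Luminescent ATP read-out (CellTiter-Glo, 10 min at room temperature) after 48 h compound exposure at 37 °C gave viability of IDH1-knockdown HT-1080 cells. Activity was normalised to DMSO and cell-free wells, then fitted as concentration-response curves.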
Starred values were filed as active, the others as inactive. Calls follow the shape of the dose curve; as a rule, active = well fitted curve in the direction sought with a large enough effect; inconclusive = small, poorly fitted or top-dose-only effect, or another doubt; inactive = no such curve, though single readings can be large; an effect the other way counts as inactive or inconclusive. Potency is read from the fitted curve at half-maximal effect.

How did CCOc1ccc(/C=C/[N+](=O)[O-])c2ccccc12 do in these assays?
HT1080-NT tox: inconclusive; TGFb SMAD3 inh: 5µM*; TDP1 cell noCPT: 2.9µM*; TDP1 cell CPT: 2.9µM*; HepG2 tox: -92%; HT1080 IDH1KD tx: 13µM*

What do the screens show for `O=C(Nc1ccc(NC(=O)C23CC4CC(CC(C4)C2)C3)cc1)c1cc(F)c(F)cc1Cl`?
HT1080-NT tox: 11%; TGFb SMAD3 inh: -17%; TDP1 cell noCPT: 13µM*; TDP1 cell CPT: inconclusive; HepG2 tox: 16%; HT1080 IDH1KD tx: 21%

Results for COc1ccc(-c2csc(NC(=O)CSc3nc(SC)ns3)n2)cc1 ?
HT1080-NT tox: -8%; TGFb SMAD3 inh: 4%; TDP1 cell noCPT: 23µM*; TDP1 cell CPT: inconclusive; HepG2 tox: -8%; HT1080 IDH1KD tx: -4%

How did Cn1c(Cc2ccc(Cl)cc2)nnc1SCC(=O)NC1CC1 do in these assays?
HT1080-NT tox: 0%; TGFb SMAD3 inh: 0%; TDP1 cell noCPT: 1%; TDP1 cell CPT: 2%; HepG2 tox: 4%; HT1080 IDH1KD tx: 4%

Results for COc1ccc(CNC(=O)c2ccccc2C(=O)O)cc1 ?
HT1080-NT tox: 8%; TGFb SMAD3 inh: 5%; TDP1 cell noCPT: -17%; TDP1 cell CPT: -4%; HepG2 tox: 3%; HT1080 IDH1KD tx: 11%

What do the screens show for `CCc1ccc(CN(Cc2ccco2)c2cnc(S(C)(=O)=O)nc2C(=O)Nc2ccccc2Cl)cc1`?
TGFb SMAD3 inh: 7.9µM*; TDP1 cell noCPT: inconclusive; TDP1 cell CPT: inconclusive; HepG2 tox: -24%

What do the screens show for `Fc1cccc(Nc2nc3ccccc3n3nnnc23)c1`?
HT1080-NT tox: -4%; TGFb SMAD3 inh: 1%; TDP1 cell noCPT: inconclusive; TDP1 cell CPT: inconclusive; HepG2 tox: -31%; HT1080 IDH1KD tx: -2%

Results for O=C(N/N=C/c1cc([N+](=O)[O-])ccc1Cl)c1cc(-c2ccccc2)nc2ccccc12 ?
HT1080-NT tox: 10%; TGFb SMAD3 inh: 4%; TDP1 cell noCPT: inconclusive; TDP1 cell CPT: inconclusive; HepG2 tox: -5%; HT1080 IDH1KD tx: 6%

Results for COC(=O)C1=CN(c2ccc(Oc3ccccc3)cc2)C(N)=C(C#N)C1c1cccc(F)c1 (stereo unspecified) ?
HT1080-NT tox: -24%; TDP1 cell noCPT: 8.2µM*; TDP1 cell CPT: inconclusive; HT1080 IDH1KD tx: -29%

How did CC(C)c1ccc(NC(=O)N2CCc3nc(NCc4cccc(Oc5ccccc5)c4)ncc3C2)cc1 do in these assays?
HT1080-NT tox: inconclusive; TGFb SMAD3 inh: -18%; TDP1 cell noCPT: 16µM*; TDP1 cell CPT: inconclusive; HepG2 tox: -16%; HT1080 IDH1KD tx: inconclusive

How did Cc1c(C(=O)N(C)C)sc2c1c(=O)n(-c1ccccc1C(F)(F)F)c(=O)n2Cc1cccc(F)c1 do in these assays?
TGFb SMAD3 inh: 34%; TDP1 cell noCPT: -23%; TDP1 cell CPT: -20%; HepG2 tox: -19%

Results for COCC1CCCCN1C(=O)C1CCN(c2nc(-c3ccccc3)nc3c2CCC3)CC1 (stereo unspecified) ?
HT1080-NT tox: -15%; TGFb SMAD3 inh: 11%; TDP1 cell noCPT: 15µM*; TDP1 cell CPT: 18µM*; HepG2 tox: -21%; HT1080 IDH1KD tx: -6%

How did Cn1c(=O)[nH]c(=O)c2c1nc(N1CCCCCC1)n2CCOc1ccccc1 do in these assays?
HT1080-NT tox: 9%; TGFb SMAD3 inh: -3%; TDP1 cell noCPT: 23µM*; TDP1 cell CPT: -26%; HepG2 tox: -16%; HT1080 IDH1KD tx: -1%
